The panel holds about 83,000 compounds, 20% with a hit somewhere; the sample as a whole holds those more often.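 Each cell line was grown in a 96-well plate and treated with one concentration of compound for 48 hours. Values below 10 were considered active.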 A number with no mark means an inactive call. Activity calls are given as the source filed them.

The test system of the test is HL-60(TB) leukemia. In words: NCI-60 one-dose screen, 48 h (100 = growth as untreated, 0 = no growth, -100 = all killed). The conditions noted are these: 10 µM unless noted.
With `CCc1ccccc1-n1c(N)c(C#N)c(-c2ccc(N(C)C)cc2)c(C#N)c1=O`, the growth is 96.4%.

As to `CCc1cccc2c3c(sc12)C(c1ccc(Cl)cc1)C(C#N)=C(N)O3` (stereo not drawn), the growth is -8.89% (active).

For `N#CCSc1nnc2n(Cc3ccccc3)c(=O)c3c4c(sc3n12)CCCC4`, the growth is 81.7%.

(Values after PubChem BioAssay (NCI).)
